Results on 107 sequences are retold here after PubChem BioAssay AID1508600 (Functional Genomics Laboratory (NCATS/FGL), 2020).

Out of some 53,000 sequences screened, about 3,700 (7%) were called active. This excerpt belongs to a sample that is enriched for actives. Values without a mark were called inactive.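 How the source made its calls: active means gene knockdowns whose robust z-score for IL-1 alpha signal is at least 2 or at most -2, so actives lie on both sides; inactive means the rest.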

The test is described as follows: Components of the Cytosolic LPS Sensing Pathway: Gene Identification via Genome-wide siRNA Screen.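 Further: robust z of the log signal after scaling to non-targeting control siRNA wells of the plate.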 Conditions: RAW264.7 macrophages, IL-1a HTRF, actives lie on both sides, screened at 100 nM (by protocol), cells primed 5 h with Pam3CSK4 first. The procedure, abridged: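 Knockdown: 100 nM siRNA, 48h, RAW264.7. Stimulation: Pam3CSK4 5 h, then LipidA via TransIT-TKO 24 h. Output: supernatant IL-1a HTRF, negative-control-normalized, log robust z-score; viability by CellTiter-Glo.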
Background: Time-resolved FRET reads energy transfer from a long-lived donor to a nearby acceptor.
Regarding GCUAUGACCGGAGGUUCUATT against Morn5, the z-score is 0.555.
For the sequence GCUGGCUAGAAUCUUACCCTT against Aph1c, the z-score was 0.554.
The figure for CCUGCUCAACGGAGACCAUTT against Hmx3 is 3.47 (active).
The figure for GGUAGACGGAAUCUAUUUATT against Kcnj15 is -1.31.
The figure for GGUCACUUCAUCCAUAGCUTT against Atmin is -1.79; for GGAAACUGCAUUCAAGCCATT against Apod it is -0.191.
CCACACUUAGUCAUUUUCUTT against Paral1: the z-score is -2.06 (active).
The figure for GGAUCCAAGGGCAAAAGAUTT against St6galnac1 is -1.36.
The figure for GCCCUACACCUGUAUUACATT against Tas1r3 is -0.964; for GGGCCUUCUGAUUUAAAAGTT against Slc43a3 it is -1.01; for GGUAGACUGUGAAAAUGACTT against Ldlr it is -0.6.
Take GGUUUUUCUGUCAAGUGCUTT against Lgr5: the z-score was -0.303.
The figure for GCUAUGCAAAUGGUGUCAATT against Fcnb is -0.147; for CGCACAAAGGAUUUUUGUATT against Epha7 it is -0.064; for GGAUGUGGUGGUAUUAGACTT against Phykpl it is 2.5 (active).
The figure for GGAACUUUAUGUGGAAAGATT against Vmn1r235 is -0.449; for GGCAAUGUCAGAGCUAAUCTT against Mettl25 it is 0.596; for GGCUACAGCCGUCAAAGAUTT against R74862 it is -0.091.
With GGUAUUGGUCCAAUUUUUCTT against Gng7, the z-score is 0.187.
The figure for GGUUUAUGGGACAGUUUUUTT against Plk2 is 5.58 (active); for GCCAUGCAUCUGGAUUUACTT against Nat1 it is 1.19.
The figure for GCCAUCUACUUUGUUAUAGTT against Kcnk4 is 0.725; for GGUUGUUCGUGGACACUACTT against Rpl26 it is -0.404.
The figure for GGCAGGAAUCUAUAUUAAUTT against Slc17a3 is 0.48; for “GGUUUGGCUUAGCUCAUCATT against Mettl24” it is -2.72 (active).
For the sequence GGAACUAAAUAUCCCUAUGTT against Polr3gl, the z-score was -1.26.
For GGUUGUAAAGGAAGAGAAGTT against Lyve1, the z-score was 0.397.
On to GGCCAAUAGGACAUAUCUATT against Qprt, for which the z-score is -0.443.
The figure for GCUUGUGAGUGGAACUUUCTT against Mcm6 is 0.62; for GAAGACUUCGUCCUAACAGTT against Ctsg it is -0.195; for “GGCAACAAUAGUUCAGAAGTT against Rps6ka5” it is 1.5.
The figure for GGAUAUUGUCUUUGUAGAATT against Kap is -0.565.
The figure for GGUGGCCAUUCUUCUGUUCTT against Dynll1 is 2.19 (active).
Consider GGAUCUUUUAGCUAACCUATT against Tesk2, for which the z-score is 1.84.
The figure for GGCAAAAAUGAGAAAGAGATT against Hebp2 is -0.643.
The figure for “GGCAAUAUGUCGUAUGUAATT against Sfmbt2” is -2.13 (active); for GGAGGCUGUCUGUCUAAUATT against Trim39 it is 0.25.
The figure for “CCUGUCAUCACACUCGAGGTT against Coro6” is -0.00248; for GCCUGAAAGGCCUCACAAATT against Eloa it is -0.72.
Regarding GGAAUGAUUUUUGUUUGCUTT against Sf3b3, the z-score is -1.6.
The figure for CCCGAACCUGUUGUCUGAATT against Ttc8 is -0.422.
In the case of GGCCAGAGUAUCGAUGUUCTT against Slc25a14, the z-score is -0.566.
Regarding GCUACUAUUGUGUUCUGAATT against Drd1, the z-score is 2.24 (active).
The figure for GGAUGUUACGAAGAAGAUUTT against Ash1l is -0.664; for GGCUCAAGUAUGAGUCUCATT against Calhm2 it is 0.73; for CCAAUGGUCAGGAGUGUAGTT against Prpsap2 it is -0.766.
As for GGUCAGAGUGCCUCUUGAATT against Slc7a5, the z-score is -0.8.
Regarding GGACUGCCUUAUGCUACGATT against Setd5, the z-score is -0.44.
The figure for CGUAUGAGUGCAAUACUAATT against Pcmtd1 is 1.32; for CCAACUAAUCCCAUAUUCCTT against Tmem43 it is 0.0511.
The figure for GCACUCAUUGCCAGGGUCATT against Pycard is -2.54 (active); for GGCUUGUUUCCAAAAUAGGTT against Rflna it is 0.327; for GAGAUAAGAUGGGAAAAAATT against Ssbp2 it is -0.338.
The figure for GCAAGAAAACCUUAGCUCATT against Trpm2 is -0.518; for CCAUCUUGACACCCAAACUTT against Olfr170 it is -3.09 (active).
Turning to GGUUCGUGUGGUUUAACAUTT against Afg3l1, the z-score was 1.55.
The figure for “CGCAUGUUCAUAGGACUGCTT against Olfr1420” is 0.453; for GCACUCAAGACCUGUAUGATT against Cldn18 it is 0.627; for GGAUGAUCAAGACAAGCAGTT against Nobox it is -0.763.
On to CCAGAAACCAAUCUUUCUUTT against Serpinb1a, for which the z-score is -0.0285.
As to GCUGCUACGUGUUCAAGGUTT against Ctss, the z-score was 0.00488.
As for “GGUCCAAUUACUGAAGGUUTT against Spaca7”, the z-score is 2.09 (active).
On to GCAUCGAUCUUGAGUUAGATT against Hebp1, for which the z-score is 0.579.
With GACGCAGAUGGUAUUUUUUTT against Orm2, the z-score is 1.24.
On to GGCAUUCCCAGUCGUAAAGTT against Kctd3, for which the z-score was -1.1.
The figure for GCUGAAAGAAUUCGUGGACTT against Phf2 is 1.69.
The figure for GCGGAAGUCGGAUUUUAUCTT against Kif1c is 3.01 (active); for GCAGAAUGAGUUCAGACGATT against Mgmt it is 0.36; for GGAACAUCUACAUUGUGGCTT against Tspan14 it is 0.402.
The figure for GGAUGAGUUCCUUUUACUATT against Cntnap4 is 0.285; for GCGGGUGAAAUACACCAAGTT against Trim28 it is -2.2 (active); for GGAUGCUUGUGGACCUGUGTT against Olfr1123 it is 1.14.
For the sequence CCAAGCGAAUGUCAAAAUATT against Fam163a, the z-score is 0.66.
Take GCUCAACAGCAGUGACGAUTT against Nras: the z-score is -0.701.
The figure for GGCUGAUCUCUUUUGCCAGTT against Reg2 is 0.00409; for GGAAAUGGUCCCUCUGUGUTT against Tspoap1 it is -2.99 (active); for GGCUUGCAUCAAUAAAGAATT against Adam33 it is 0.0554.
The figure for GGCCAUCAAGAGUUUCUUUTT against Nr0b1 is 0.876; for CCUAAAUUUGAGGUAACCUTT against Zbtb21 it is 0.571; for GGCCUAAUUUCCUCUAAUATT against Padi1 it is 0.452.
The figure for GGGACAUAUUGUUUCCCUUTT against Tmco5b is 0.777.
Consider GGCUUUCAUUCUGCAGCUATT against Olfr1089, for which the z-score is -2.13 (active).
Regarding GGCGGCACGUUCACCUAAATT against Rnps1, the z-score is 1.86.
The figure for GGAAUUUGUGGAAACAGGATT against Tnfaip3 is -0.441; for GGUUUGUCAACAAGUGUCATT against Dicer1 it is -2.17 (active).
The figure for GGACUUGGUGACUUACUUCTT against Smpdl3b is -1.42; for GGAGAAGGUGACUUAAUAGTT against 9430077A04Rik it is 0.76; for GGAGGAAUACCAGGAAUACTT against Sncb it is 0.33.
In the case of GCAGUGAUCAGGUAAUGAATT against Igf2, the z-score was 0.431.
GCAGAUGCGCUUGGAACUUTT against Pde4b: the z-score is 0.0658.
The figure for GCUGCGUCCUAUGAGUUUATT against Drg2 is 1.72.
As to GGAAUGGUUUGGUGAGUUUTT against Pramel1, the z-score was 0.859.
With GGAGAAAUUCUAUGGUAUUTT against 5031434C07Rik, the z-score was 2.18 (active).
The figure for GGGAAAGACUGGAAAUCUUTT against Tmod3 is 0.515; for GGCUUAUCAUACCUGGUUGTT against Olfr691 it is 0.404; for CGGAUACCUAGAGUGCAUCTT against Zfp42 it is 0.725.
Consider GGUUCAGUAUAUCAUCUCUTT against Zfp335, for which the z-score was 2.69 (active).
The figure for “CCUCAAGGAACUGAAUGCCTT against Olfr1320” is 0.0261.
The figure for GCUGAAUAGCCUCUAUCUATT against Rasgrp4 is 0.261; for GGCUGUCAUACUUUCAGGGTT against Hyal5 it is 2.51 (active); for GGAUAUCAUCAUGUCUUUCTT against Otop1 it is 1.29.
The figure for GCUCUGUGAGCGAAAGUUCTT against Synpo2 is 1.72; for GGACUAUGAGCAGAUGAAGTT against Calcb it is -0.217; for CCGCAAAGUGAGCAAGGUGTT against Id1 it is -0.63.
As for GAUAAUGACCAGGCUACCATT against Magea7-ps, the z-score was 0.069.
CCUUGACCUUAAUGUCUUCTT against Fgf23: the z-score is 2.05 (active).
The figure for GCAAAAAGGCAGUAUUCUATT against Atp23 is 0.449.
